According to the supplement of paper PMC10849652:
Of roughly 7,900 targets only a part is listed; those with a hit were picked by preference. About 0.6% of all pairs of compound and target were hits. Values without a mark were called inactive.

Key:
Assay in all cases: log2 fold change, soluble protein after heating vs DMSO (PISA); higher = thermal stabilisation; K562 cells, 10 uM, 30 min; active = over 0.2 and 3.5 SD of the protein, either way, in both replicates (recomputed)
[1] = compound: CN1CCN(CCOc2cc(OC3CCOCC3)c3c(Nc4c(Cl)ccc5c4OCO5)ncnc3c2)CC1 [saracatinib]
Summary of the method: (§1)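 K562 cells (2×10^6 cells/mL) were treated with 10 μM compound for 30 min, and aliquots were heated for 3 min over 48°C-58°C. Pooled aliquots were extracted in PBS with 0.5% NP-40 at 4°C, and the supernatant after 21,000xg for 90 min was measured by TMTpro 16plex LC-MS/MS with channel sums equalised. Reported thermal stability, relative to control samples and from duplicates, is a log2 fold change.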

[2] = compound: CN1CCN(c2nc(C3=C(c4c[nH]c5ccccc45)C(=O)NC3=O)c3ccccc3n2)CC1 [sotrastaurin]
Summary of the method: as §1

[3] = compound: CN1CC[C@H](c2c(O)cc(O)c3c(=O)cc(-c4ccccc4Cl)oc23)[C@H](O)C1 [alvocidib]
Summary of the method: as §1

[4] = compound: CN1CCc2c(c3ccccc3n2Cc2ccc(C(=O)NO)cc2)C1 [Tubastatin A]
Summary of the method: as §1

[5] = compound: CNC(=O)C1=CC=CC=C1NC2=NC(=NC=C2Cl)NC3=C(C=C(C=C3)N4CCOCC4)OC
Summary of the method: as §1

[6] = compound: CNC(=O)c1ccc(Nc2ncc(C(F)(F)F)c(NCc3nccnc3N(C)S(C)(=O)=O)n2)cc1 [defactinib]
Summary of the method: as §1

[7] = compound: CNCc1ccc(-c2[nH]c3cc(F)cc4c3c2CCNC4=O)cc1 [rucaparib]
Summary of the method: as §1

[8] = compound: CNc1nc(-c2ccc3c(N)n[nH]c3c2)cc(N2C[C@@H](C(=O)NC3CCCCC3)CC[C@H]2C)n1
Summary of the method: as §1

[9] = compound: COC(=O)N[C@@H](C)CNc1nccc(-c2cn(C(C)C)nc2-c2cc(Cl)cc(NS(C)(=O)=O)c2F)n1 [encorafenib]
Summary of the method: as §1

[10] = compound: COC(=O)[C@H](CCSC)NC(=O)C1=C(C=C(C=C1)NC[C@H](CS)N)C2=CC=CC=C2
Summary of the method: as §1

[11] = compound: COC1=CC=C(C=C1)CN2C=CC3=C2C=C(C=C3)C(=O)NO
Summary of the method: as §1

[12] = compound: CON(C)C(=O)N1N=C(c2cc(F)ccc2F)S[C@@]1(CCCN)c1ccccc1 [filanesib]
Summary of the method: as §1

[13] = compound: CO[C@H]1C[C@@H]2CC[C@@H](C)[C@@](O)(O2)C(=O)C(=O)N2CCCC[C@H]2C(=O)O[C@H]([C@H](C)C[C@@H]2CC[C@H](n3cnnn3)[C@H](OC)C2)CC(=O)[C@H](C)/C=C(\C)[C@@H](O)[C@@H](OC)C(=O)[C@H](C)C[C@H](C)/C=C/C=C/C=C/1C [zotarolimus]
Summary of the method: as §1

[14] = compound: COc1cc(C(=O)O)ccc1NC(=O)[C@@H]1N[C@@H](CC(C)(C)C)[C@](C#N)(c2ccc(Cl)cc2F)[C@H]1c1cccc(Cl)c1F [idasanutlin]
Summary of the method: as §1

[15] = compound: COc1cc(Nc2ncc3c(n2)-c2ccc(Cl)cc2C(c2c(F)cccc2OC)=NC3)ccc1C(=O)O [alisertib]
Summary of the method: as §1

[16] = compound: COc1cc2nc(-c3cc(F)ccc3O)nc(N[C@@H]3CNC[C@H]3C(C)(C)O)c2cc1OC
Summary of the method: as §1

[17] = compound: COc1cc2ncnc(Nc3ccc(F)c(Cl)c3)c2cc1OCCCN1CCOCC1 [gefitinib]
Summary of the method: as §1

[18] = compound: COc1cccc2cc(-c3nc([C@H]4CC[C@H](C(=O)O)CC4)n4ncnc(N)c34)[nH]c12
Summary of the method: as §1

[19] = compound: CS(=O)(=O)CCNCc1ccc(-c2ccc3ncnc(Nc4ccc(OCc5cccc(F)c5)c(Cl)c4)c3c2)o1 [lapatinib]
Summary of the method: as §1

[20] = compound: CS(=O)(=O)N1CCN(Cc2cc3nc(-c4cccc5[nH]ncc45)nc(N4CCOCC4)c3s2)CC1 [pictilisib]
Summary of the method: as §1

Chain of UniProt P03905 (P03905 whole entry, looked up): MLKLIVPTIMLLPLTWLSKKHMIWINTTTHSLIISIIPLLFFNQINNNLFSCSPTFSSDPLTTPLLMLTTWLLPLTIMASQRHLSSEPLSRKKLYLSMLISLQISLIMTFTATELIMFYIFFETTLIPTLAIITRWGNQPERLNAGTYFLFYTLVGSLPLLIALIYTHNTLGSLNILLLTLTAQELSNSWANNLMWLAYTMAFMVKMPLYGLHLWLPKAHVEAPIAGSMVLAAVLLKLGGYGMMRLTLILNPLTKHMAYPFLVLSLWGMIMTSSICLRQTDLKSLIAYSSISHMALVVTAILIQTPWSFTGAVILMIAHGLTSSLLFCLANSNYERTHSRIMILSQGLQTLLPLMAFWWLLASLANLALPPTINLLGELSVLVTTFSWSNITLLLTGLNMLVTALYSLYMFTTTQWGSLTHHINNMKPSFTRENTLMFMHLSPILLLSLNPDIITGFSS
Chain of UniProt Q9BZF1 (Q9BZF1 whole entry, looked up): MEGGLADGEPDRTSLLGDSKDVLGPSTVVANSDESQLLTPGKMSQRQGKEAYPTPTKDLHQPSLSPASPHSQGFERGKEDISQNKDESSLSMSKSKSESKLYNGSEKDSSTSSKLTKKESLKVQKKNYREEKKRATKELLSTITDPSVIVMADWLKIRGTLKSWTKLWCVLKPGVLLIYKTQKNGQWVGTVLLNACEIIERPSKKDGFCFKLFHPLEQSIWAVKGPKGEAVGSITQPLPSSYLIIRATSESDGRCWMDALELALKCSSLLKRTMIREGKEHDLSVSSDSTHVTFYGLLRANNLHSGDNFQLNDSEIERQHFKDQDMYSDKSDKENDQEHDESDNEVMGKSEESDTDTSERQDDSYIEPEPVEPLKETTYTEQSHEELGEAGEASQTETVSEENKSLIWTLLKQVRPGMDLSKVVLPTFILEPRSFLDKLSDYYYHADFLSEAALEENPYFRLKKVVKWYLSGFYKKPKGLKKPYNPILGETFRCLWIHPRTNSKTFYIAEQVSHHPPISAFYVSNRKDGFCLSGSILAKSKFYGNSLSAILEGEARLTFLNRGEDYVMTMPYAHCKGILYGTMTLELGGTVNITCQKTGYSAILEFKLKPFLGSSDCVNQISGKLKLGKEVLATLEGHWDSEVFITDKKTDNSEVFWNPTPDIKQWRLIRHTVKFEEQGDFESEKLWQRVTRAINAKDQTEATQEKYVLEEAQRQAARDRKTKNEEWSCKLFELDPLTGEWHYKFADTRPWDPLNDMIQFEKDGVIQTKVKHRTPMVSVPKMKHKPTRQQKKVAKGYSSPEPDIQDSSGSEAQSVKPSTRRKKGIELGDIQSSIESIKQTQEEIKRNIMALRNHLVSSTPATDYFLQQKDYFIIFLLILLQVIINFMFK
Chain of UniProt P35580 (P35580 whole entry, looked up): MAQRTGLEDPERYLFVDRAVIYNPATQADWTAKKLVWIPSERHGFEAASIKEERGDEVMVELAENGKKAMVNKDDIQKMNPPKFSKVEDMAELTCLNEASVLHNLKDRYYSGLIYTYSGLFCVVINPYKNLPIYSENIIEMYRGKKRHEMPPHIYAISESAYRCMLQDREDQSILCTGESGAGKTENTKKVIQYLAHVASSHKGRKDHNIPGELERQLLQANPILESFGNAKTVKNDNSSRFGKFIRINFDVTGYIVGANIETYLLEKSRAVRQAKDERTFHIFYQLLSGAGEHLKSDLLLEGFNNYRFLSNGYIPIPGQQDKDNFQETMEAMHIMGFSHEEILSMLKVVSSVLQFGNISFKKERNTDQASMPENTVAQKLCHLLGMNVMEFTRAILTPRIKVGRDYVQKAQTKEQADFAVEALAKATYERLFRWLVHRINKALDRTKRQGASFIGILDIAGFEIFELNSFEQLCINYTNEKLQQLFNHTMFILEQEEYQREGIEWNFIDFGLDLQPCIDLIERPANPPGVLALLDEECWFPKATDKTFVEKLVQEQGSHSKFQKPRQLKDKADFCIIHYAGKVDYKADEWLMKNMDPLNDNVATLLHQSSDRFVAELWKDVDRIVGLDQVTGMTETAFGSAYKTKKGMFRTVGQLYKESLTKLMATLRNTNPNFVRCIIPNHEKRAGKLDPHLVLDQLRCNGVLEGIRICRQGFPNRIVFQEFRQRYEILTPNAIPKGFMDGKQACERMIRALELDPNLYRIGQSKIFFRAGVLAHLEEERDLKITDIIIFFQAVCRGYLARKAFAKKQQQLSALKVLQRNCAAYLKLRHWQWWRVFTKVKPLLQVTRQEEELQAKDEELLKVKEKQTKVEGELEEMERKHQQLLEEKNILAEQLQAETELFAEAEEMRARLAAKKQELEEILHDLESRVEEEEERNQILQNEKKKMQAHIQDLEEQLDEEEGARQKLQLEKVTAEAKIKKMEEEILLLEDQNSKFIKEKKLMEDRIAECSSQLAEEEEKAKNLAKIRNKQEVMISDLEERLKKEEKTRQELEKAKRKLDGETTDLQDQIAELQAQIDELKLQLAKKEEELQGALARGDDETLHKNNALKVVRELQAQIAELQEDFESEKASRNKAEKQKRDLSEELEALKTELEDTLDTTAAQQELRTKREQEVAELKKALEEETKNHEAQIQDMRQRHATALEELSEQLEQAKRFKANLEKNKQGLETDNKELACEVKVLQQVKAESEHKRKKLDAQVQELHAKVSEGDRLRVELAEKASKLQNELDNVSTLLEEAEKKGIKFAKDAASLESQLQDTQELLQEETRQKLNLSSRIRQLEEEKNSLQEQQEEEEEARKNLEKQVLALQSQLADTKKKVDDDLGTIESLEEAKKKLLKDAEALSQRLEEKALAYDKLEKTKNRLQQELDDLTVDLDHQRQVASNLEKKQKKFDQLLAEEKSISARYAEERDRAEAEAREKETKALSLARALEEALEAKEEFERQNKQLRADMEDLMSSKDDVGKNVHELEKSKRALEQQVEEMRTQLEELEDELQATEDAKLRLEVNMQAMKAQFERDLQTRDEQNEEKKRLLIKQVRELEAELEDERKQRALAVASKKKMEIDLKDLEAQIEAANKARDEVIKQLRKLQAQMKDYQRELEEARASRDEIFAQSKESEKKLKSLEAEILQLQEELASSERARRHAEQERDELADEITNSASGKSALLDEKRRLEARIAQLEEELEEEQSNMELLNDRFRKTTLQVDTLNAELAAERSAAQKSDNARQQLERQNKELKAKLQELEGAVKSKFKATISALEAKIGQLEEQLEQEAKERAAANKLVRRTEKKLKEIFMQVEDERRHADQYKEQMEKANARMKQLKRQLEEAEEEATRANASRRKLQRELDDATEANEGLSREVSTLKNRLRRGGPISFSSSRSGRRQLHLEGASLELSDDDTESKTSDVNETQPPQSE
Chain of UniProt P03886 (P03886 whole entry, looked up): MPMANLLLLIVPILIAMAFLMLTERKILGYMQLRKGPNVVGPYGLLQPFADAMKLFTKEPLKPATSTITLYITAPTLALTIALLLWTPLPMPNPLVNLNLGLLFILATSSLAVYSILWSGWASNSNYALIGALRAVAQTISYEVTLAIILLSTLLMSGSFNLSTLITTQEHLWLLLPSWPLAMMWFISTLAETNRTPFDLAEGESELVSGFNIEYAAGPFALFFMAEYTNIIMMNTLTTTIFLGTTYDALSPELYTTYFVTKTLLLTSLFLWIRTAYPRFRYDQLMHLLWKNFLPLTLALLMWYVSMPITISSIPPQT
Chain of UniProt O95747 (O95747 whole entry, looked up): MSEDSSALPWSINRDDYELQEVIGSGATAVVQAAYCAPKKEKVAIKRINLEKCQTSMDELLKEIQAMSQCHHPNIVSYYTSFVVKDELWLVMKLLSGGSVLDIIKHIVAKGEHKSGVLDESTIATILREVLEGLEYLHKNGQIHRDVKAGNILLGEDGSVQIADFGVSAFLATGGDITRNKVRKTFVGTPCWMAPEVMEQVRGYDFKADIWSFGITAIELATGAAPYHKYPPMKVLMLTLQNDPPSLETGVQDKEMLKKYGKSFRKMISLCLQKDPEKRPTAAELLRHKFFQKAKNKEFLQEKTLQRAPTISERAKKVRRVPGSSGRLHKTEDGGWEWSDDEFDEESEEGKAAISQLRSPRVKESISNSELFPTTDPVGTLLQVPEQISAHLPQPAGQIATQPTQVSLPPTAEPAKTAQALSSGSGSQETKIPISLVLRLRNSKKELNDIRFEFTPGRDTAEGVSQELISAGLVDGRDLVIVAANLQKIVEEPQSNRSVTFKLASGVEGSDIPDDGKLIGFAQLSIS
Chain of UniProt Q9BSU3 (Q9BSU3 whole entry, looked up): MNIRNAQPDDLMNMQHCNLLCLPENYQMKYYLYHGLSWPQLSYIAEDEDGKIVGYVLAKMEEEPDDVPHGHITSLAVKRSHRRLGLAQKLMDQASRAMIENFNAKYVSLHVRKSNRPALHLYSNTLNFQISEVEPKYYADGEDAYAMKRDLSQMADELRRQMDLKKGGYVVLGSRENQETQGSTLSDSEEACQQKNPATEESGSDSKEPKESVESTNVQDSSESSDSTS
Chain of UniProt P49757 (P49757 whole entry, looked up): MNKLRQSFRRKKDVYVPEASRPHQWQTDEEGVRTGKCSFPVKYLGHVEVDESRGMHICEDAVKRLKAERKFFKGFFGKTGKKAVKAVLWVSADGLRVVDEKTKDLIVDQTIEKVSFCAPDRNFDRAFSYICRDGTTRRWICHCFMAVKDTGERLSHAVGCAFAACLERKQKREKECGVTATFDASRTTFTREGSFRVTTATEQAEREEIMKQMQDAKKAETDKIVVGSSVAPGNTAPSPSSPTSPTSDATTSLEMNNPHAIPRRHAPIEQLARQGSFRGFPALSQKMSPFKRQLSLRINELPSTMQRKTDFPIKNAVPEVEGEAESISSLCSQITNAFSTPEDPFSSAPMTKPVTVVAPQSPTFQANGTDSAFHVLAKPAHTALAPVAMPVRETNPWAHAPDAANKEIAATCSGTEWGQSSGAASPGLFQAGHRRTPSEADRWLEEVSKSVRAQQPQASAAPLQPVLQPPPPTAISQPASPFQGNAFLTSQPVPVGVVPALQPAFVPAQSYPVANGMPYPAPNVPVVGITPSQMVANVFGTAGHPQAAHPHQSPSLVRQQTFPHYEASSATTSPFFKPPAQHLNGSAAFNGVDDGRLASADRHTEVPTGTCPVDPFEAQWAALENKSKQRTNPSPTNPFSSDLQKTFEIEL

| Target | log2 fold change [1] | log2 fold change [2] | log2 fold change [3] | log2 fold change [4] | log2 fold change [5] | log2 fold change [6] | log2 fold change [7] | log2 fold change [8] | log2 fold change [9] | log2 fold change [10] | log2 fold change [11] | log2 fold change [12] | log2 fold change [13] | log2 fold change [14] | log2 fold change [15] | log2 fold change [16] | log2 fold change [17] | log2 fold change [18] | log2 fold change [19] | log2 fold change [20] |
| --- | --- | --- | --- | --- | --- | --- | --- | --- | --- | --- | --- | --- | --- | --- | --- | --- | --- | --- | --- | --- |
| MT-ND4 (UniProt P03905) | 0.048 | -0.025 | -0.022 | 0.061 | 0.053 | -0.143 | -0.077 | -0.145 | 0.058 | 0.057 | -0.021 | -0.009 | -0.069 | -0.147 | -0.02 | -0.088 | 0.003 | 0.046 | 0.013 | -0.214 |
| NCAPD2 (UniProt Q15021) | -0.052 | -0.145 | -0.029 | 0.012 | 0.111 | -0.052 | 0.142 | 0.008 | 0.11 | -0.025 | 0.025 | -0.006 | 0.061 | -0.072 | -0.005 | 0.092 | 0.029 | -0.138 | -0.024 | 0.059 |
| MRPL50 (UniProt Q8N5N7) | 0.148 | -0.048 | 0.066 | 0.133 | -0.011 | 0.04 | 0.063 | -0.065 | -0.01 | 0.061 | -0.03 | 0.078 | 0.202 | -0.122 | -0.078 | -0.719 (active) | 0.004 | -0.022 | 0.42 | -0.067 |
| OSBPL8 (UniProt Q9BZF1) | -0.175 | -0.054 | -0.011 | 0.078 | 0.11 | 0.025 | 0.232 | 0.488 (active) | 0.167 | -0.078 | 0.034 | 0.077 | -0.067 | -0.016 | -0.052 | -0.086 | 0.23 | -0.22 | 0.142 | -0.015 |
| NDUFS7 (UniProt O75251) | -0.047 | 0.014 | -0.011 | -0.001 | -0.038 | -0.016 | -0.004 | -0.048 | 0.024 | 0.002 | -0.009 | -0.108 | -0.036 | -0.112 | 0.039 | -0.106 | -0.029 | 0.057 | 0.015 | 0.047 |
| NOL11 (UniProt Q9H8H0) | 0.093 | 0.022 | 0.089 | -0.08 | 0.007 | 0.186 | 0.071 | 0.002 | -0.012 | -0.009 | -0.029 | 0 | 0.005 | -0.046 | -0.017 | 0.067 | -0.008 | 0.056 | 0.005 | 0.025 |
| MOV10 (UniProt Q9HCE1) | 0.007 | 0.024 | 0.232 | 0.025 | 0.107 | 0.167 | 0.271 | 0 | 0.05 | 0.053 | -0.048 | 0.155 | -0.005 | 0.071 | -0.073 | -0.021 | 0.002 | -0.1 | 0.073 | -0.048 |
| NUDT21 (UniProt O43809) | 0.028 | 0.024 | -0.017 | 0.01 | -0.166 | 0.045 | 0.004 | -0.025 | -0.015 | -0.034 | -0.003 | 0.027 | 0.013 | 0.006 | -0.077 | 0.102 | -0.019 | 0.031 | -0.019 | 0.017 |
| NDUFS8 (UniProt O00217) | -0.011 | -0.061 | -0.081 | -0.04 | -0.037 | -0.009 | -0.093 | 0.017 | 0.059 | -0.026 | -0.07 | -0.122 | -0.003 | -0.147 | -0.15 | -0.069 | -0.028 | 0.081 | 0.01 | 0.018 |
| OGFOD1 (UniProt Q8N543) | 0.007 | 0.024 | -0.026 | -0.163 | 0.012 | -0.027 | -0.051 | -0.028 | -0.028 | 0.041 | -0.294 (active) | -0.05 | -0.02 | -0.038 | -0.021 | 0.001 | 0.015 | 0.041 | -0.034 | 0.065 |
| MT-ND1 (UniProt P03886) | 0.1 | -0.005 | -0.071 | 0.123 | -0.025 | -0.068 | -0.041 | -0.11 | 0.017 | -0.058 | -0.051 | 0.053 | 0.131 | -0.141 | -0.015 | -0.152 | 0.1 | 0.051 | -0.113 |  |
| NAA11 (UniProt Q9BSU3) | 0.033 | -0.247 | -0.038 | 0.035 | -0.078 | -0.132 | 0.135 | -0.133 | 0.022 | 0.034 | 0.077 | -0.026 | -0.022 | 0.037 | -0.066 | 0.13 | 0.037 | 0.116 | -0.085 |  |
| OXSR1 (UniProt O95747) | -0.048 | 0.004 | -0.094 | 0.038 | -0.061 | -0.093 | 0.001 | 0.033 | 0.042 | -0.051 | 0.014 | -0.009 | -0.007 | -0.068 | -0.073 | 0.018 | -0.007 | 0.034 | -0.033 | 0.028 |
| NARS2 (UniProt Q96I59) | -0.004 | 0.03 | -0.039 | -0.127 | -0.056 | 0.001 | -0.021 | -0.006 | 0.008 | -0.008 | -0.213 | -0.196 | 0.027 | -0.072 | -0.046 | 0.007 | -0.039 | 0.09 | -0.031 | -0.037 |
| MYH10 isoform 3 (UniProt P35580) | 0.019 | -0.058 | -0.034 | 0.002 | 0.024 | -0.039 | -0.056 | -0.005 | 0.017 | -0.023 | 0.092 | -0.116 | 0.011 | -0.065 | -0.025 | 0.036 | -0.005 | -0.007 | -0.006 | -0.033 |
| NUMB (UniProt P49757) | 0.033 | -0.266 (active) | -0.095 | -0.014 | -0.027 | -0.044 | 0.01 | 0.065 | 0.081 | 0 | -0.051 | 0.074 | 0.015 | 0 | -0.064 | 0.04 | 0.027 | -0.017 | 0.012 | 0.076 |
